Screening results: PubChem, National Center for Advancing Translational Sciences (NCATS)
The list is not random: actives were taken first. Their share in the collection is about 2.8%.
CtBP-E1A inh – blocks the CtBP interaction with E1A. AlphaScreen GST-E1A/His-CtBP binding, 1536-well; hits give low values. activity change, % (concentration not given with the values). 340,000 tested, 0.49% active. AID 651724; in the data active means activity change below about -65%; inconclusive means mostly about -30% to -63%
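GST-E1A and His-tagged CtBP (125 nM each as 5X stock) were preincubated with pin-transferred compound for 2 h at 37 °C in the dark, then glutathione donor and nickel acceptor beads were added for 1 h before AlphaScreen reading.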
ATXN2 expr inh – inhibitors of ATXN2 expression. HEK-293 ATXN2-luciferase reporter, luminescence, 24 h. Potency, µM (top dose mostly 57 µM), usual class: inhibitors. 360,000 tested, 0.72% active. AID 1745845; further: nearly all actives have a fitted effect of over 55% in size
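ATXN2-luciferase reporter cells (luciferase flanked by upstream and downstream ATXN2 gene portions) were treated 24 h at 37 °C with compounds at up to 57 uM. SteadyGlo luminescence gave expression; GF-AFC fluorescence gave viability.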
HepG2 viability – kills HepG2 cells in TGF-b inhibitor counter-screen. HepG2 CAGA-GFP viability, ATP luminescence, 18 h. Potency, µM (highest dose often 46.1 µM), usual class: cytotoxic. 410,000 tested, 0.76% active
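HepG2 CAGA-GFP cells (1000/well, DMEM with 1% FBS) received compound, then TGF-beta at 500 pg/mL final, and were incubated 18 hours at 37 degrees C. Viability was read by CellTiter-Glo luminescence. Media-only wells were set as complete cell-killing and DMSO as no toxicity.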
Six1-Eya2 blk – Six1/Eya2 interaction inhibition; 360,000 tested, 0.56% active; AlphaScreen GST-Six1/His-Eya2 binding, biochemical; hits give low values; activity change, % (no concentration beside the values); in the data active means activity change below about -65%; inconclusive means mostly about -30% to -63%
Target sequence (O00167 whole entry, looked up): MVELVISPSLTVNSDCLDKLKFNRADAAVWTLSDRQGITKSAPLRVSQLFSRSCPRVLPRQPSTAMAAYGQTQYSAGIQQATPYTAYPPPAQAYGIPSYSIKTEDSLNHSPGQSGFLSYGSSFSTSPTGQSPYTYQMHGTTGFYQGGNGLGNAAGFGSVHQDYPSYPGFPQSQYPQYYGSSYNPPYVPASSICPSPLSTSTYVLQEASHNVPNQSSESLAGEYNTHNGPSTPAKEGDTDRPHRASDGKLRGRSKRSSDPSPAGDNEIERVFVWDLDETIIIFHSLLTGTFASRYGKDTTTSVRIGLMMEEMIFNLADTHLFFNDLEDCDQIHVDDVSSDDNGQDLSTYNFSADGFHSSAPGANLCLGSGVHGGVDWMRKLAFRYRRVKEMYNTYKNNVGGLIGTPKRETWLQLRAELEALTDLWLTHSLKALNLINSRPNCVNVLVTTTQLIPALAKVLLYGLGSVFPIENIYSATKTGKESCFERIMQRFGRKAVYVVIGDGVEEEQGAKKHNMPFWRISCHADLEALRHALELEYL
Target sequence (Q15475 whole entry, looked up): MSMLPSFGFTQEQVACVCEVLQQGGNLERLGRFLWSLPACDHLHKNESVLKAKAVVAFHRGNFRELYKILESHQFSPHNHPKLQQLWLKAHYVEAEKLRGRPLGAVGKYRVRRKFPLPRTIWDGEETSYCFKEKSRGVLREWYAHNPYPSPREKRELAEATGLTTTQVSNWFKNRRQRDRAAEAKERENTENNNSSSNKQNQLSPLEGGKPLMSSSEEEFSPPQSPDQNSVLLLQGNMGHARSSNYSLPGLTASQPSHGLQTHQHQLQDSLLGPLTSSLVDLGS
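AlphaScreen luminescence read after one hour at 37 °C in darkness. Pin-transferred compounds met GST-Six1 and His-Eya2 protein (5X stock 250 nM/500 nM) plus glutathione donor and Ni-chelate acceptor beads (5X, 50 ug/mL).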
TGFb inhibitor – inhibitors of TGF-b signaling; HepG2 CAGA-GFP TGF-b/SMAD3 reporter, GFP fluorescence, 18 h; TGF-beta stimulated, 500 pg/mL final; Potency, µM (titrated, usually from 46.1 µM), actives largely listed as inhibitors; 410,000 tested, 1.2% active; further: nearly all actives have a fitted effect of over 65% in size
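Cell-based qHTS in HEPG2 carrying a CAGA-GFP Smad reporter; compounds added before 500 pg/mL final TGF-beta, 18 h incubation at 37 degrees C, GFP fluorescence quantified per cell by imaging cytometry.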
ATXN viability – reduces viability in counter-screen for ATXN expression inhibitors | S2 cells (HEK-293 line with an ATXN2-luciferase reporter) viability, CellTiter-Fluor protease fluorescence, 24 h | Potency, µM (titrated, usually from 56.7 µM), most hits filed as cytotoxic | 400,000 tested, 0.49% active | AID 651635; further: nearly all actives have a fitted effect of over 40% in size
Hits are given with their value; ! = a repeat was not active. Unless noted, the call rests on the fitted dose curve; in most records, active means well fitted curve in the direction sought with a large enough effect; inconclusive means small, poorly fitted or top-dose-only effect, or another doubt; inactive means no such curve, though single readings can be large; an effect the other way counts as inactive or inconclusive.

`C[C@H]1CN(c2ccc(Br)cc2)C(=O)[C@@H]1CC(=O)Nc1ccccc1` gave CtBP-E1A inh inactive, ATXN2 expr inh inactive, HepG2 viability inactive, Six1-Eya2 blk inactive, TGFb inhibitor inactive and ATXN viability inactive.
Screening O=C(N/N=C/c1cc([N+](=O)[O-])ccc1O)C1CCCCC1 returned CtBP-E1A inh -72.7, ATXN2 expr inh inconclusive, HepG2 viability inactive, Six1-Eya2 blk -73.9, TGFb inhibitor inactive and ATXN viability inactive.
For CCCCCCCCCCOC(=O)Cn1c(COc2ccc(Cl)cc2)[n+](C)c2ccccc21 the results were HepG2 viability 12.6µM, Six1-Eya2 blk inactive and TGFb inhibitor 12.6µM.
For COc1cccc(/C=N/NC(=O)c2[nH]c(C)c(C(=O)N/N=C/c3cccc(OC)c3)c2C)c1 the results were CtBP-E1A inh inconclusive, ATXN2 expr inh inactive, HepG2 viability inactive, Six1-Eya2 blk -68.4, TGFb inhibitor inactive and ATXN viability inactive.
`Cc1cc(C)c(Cc2c(C)nc3c(C(=O)NCc4ccco4)cnn3c2C)c(C)c1` gave CtBP-E1A inh inactive, ATXN2 expr inh 14.1µM, HepG2 viability inactive, Six1-Eya2 blk inactive, TGFb inhibitor inactive and ATXN viability 20µM.
Screening Nc1c(CC(=O)O)cccc1C(=O)c1ccc(Br)cc1 returned ATXN2 expr inh inactive and ATXN viability inactive.
Cc1ccc([N+](=O)[O-])cc1S(=O)(=O)N1CCNCC1 was read as ATXN2 expr inh inactive, HepG2 viability inactive, Six1-Eya2 blk inactive, TGFb inhibitor inactive and ATXN viability inactive.
Screening COc1ccc2c(c1)[nH]c1c(=O)n(/N=C/C3C(C)C=C(C)CC3C)c(=O)[nH]c12 (configuration not stated) returned CtBP-E1A inh inactive, ATXN2 expr inh inconclusive, HepG2 viability inactive, Six1-Eya2 blk inactive, TGFb inhibitor inactive and ATXN viability inactive.
Screening COc1cc(NS(=O)(=O)c2ccc(N)cc2)nc(C)n1 returned ATXN2 expr inh inactive and ATXN viability inactive.
`CCC[C@H](Nc1nc(-c2ccc(NC(=O)NCC)c(OC)c2)ncc1C)c1cccnc1` gave ATXN2 expr inh inactive.
OC(COc1cccc2ccccc12)CN1CCCC1 (configuration not stated) was read as CtBP-E1A inh inactive, ATXN2 expr inh inactive, HepG2 viability inactive, Six1-Eya2 blk inactive, TGFb inhibitor inactive and ATXN viability inactive.
Screening O=C(CS(=O)(=O)c1nc(-c2ccc(Cl)cc2)cn1-c1ccccc1)Nc1cccc(Cl)c1 returned ATXN2 expr inh inactive, HepG2 viability inactive, TGFb inhibitor 10µM and ATXN viability inconclusive.
COc1cc(-c2nc3nc(C)cc(C)n3c2Nc2ccc(Cl)cc2)ccc1O was read as HepG2 viability inactive and TGFb inhibitor 13µM.
For CC(C)c1ccc(/C=C/c2[nH]c(=O)[nH]c(=O)c2[N+](=O)[O-])cc1 the results were HepG2 viability 16µM, Six1-Eya2 blk inactive, TGFb inhibitor inconclusive and ATXN viability inactive.
Screening O=C(CC(c1ccccc1)c1cc(Br)ccc1O)NCC1(c2ccccc2)CCCC1 (configuration not stated) returned ATXN2 expr inh inconclusive, HepG2 viability inactive, TGFb inhibitor 18µM and ATXN viability 35µM.
Screening CN(C)CCN(C)c1cc2c(c3c1ccn3C)C1CCC2O1 (configuration not stated) returned CtBP-E1A inh inactive, ATXN2 expr inh inactive, HepG2 viability inactive, Six1-Eya2 blk inactive, TGFb inhibitor inactive and ATXN viability inactive.
NC(c1csc(Nc2nncc3ccccc23)n1)c1ccccc1Cl (configuration not stated) was read as CtBP-E1A inh inactive, ATXN2 expr inh inactive, HepG2 viability inactive, Six1-Eya2 blk inactive, TGFb inhibitor inconclusive and ATXN viability inconclusive.
Screening NC(c1ccccc1)c1csc(Nc2cc(Oc3ccccc3)ncn2)n1 (configuration not stated) returned CtBP-E1A inh inconclusive, ATXN2 expr inh inactive, HepG2 viability 11.2µM, Six1-Eya2 blk inconclusive, TGFb inhibitor inconclusive and ATXN viability inconclusive.
`COc1cc(Br)c(C[N+]2(CCOCCC3CCC4CC3C4(C)C)CCOCC2)cc1OC` (configuration not stated) gave ATXN viability inactive.
`CCN(CC)C(=O)Cn1c(=O)n(CCCCCC(=O)Nc2ccccc2)c(=O)c2sccc21` gave CtBP-E1A inh inactive, ATXN2 expr inh inactive, HepG2 viability 3.16µM!, Six1-Eya2 blk inactive, TGFb inhibitor inconclusive and ATXN viability inactive.
`CC(C)(C)n1ncc2c(=O)n(Cc3ccccc3C#N)cnc21` gave HepG2 viability inactive and TGFb inhibitor inactive.
`CCn1c2ccccc2c2cc(CNCc3ccc(OC)cc3OC)ccc21` gave CtBP-E1A inh inactive, ATXN2 expr inh inconclusive, HepG2 viability 10µM, Six1-Eya2 blk inactive and TGFb inhibitor inconclusive.
`O=C(NCc1cccnc1)/C(=C\c1ccc(-c2ccc(Cl)c(Cl)c2)o1)S(=O)(=O)c1ccccc1` gave CtBP-E1A inh inactive, ATXN2 expr inh 13µM, HepG2 viability inactive, Six1-Eya2 blk inactive and TGFb inhibitor 4.5µM.
For Cc1ccc(S(=O)(=O)Nc2c(C)cc([N+](=O)[O-])cc2C)cc1 the results were CtBP-E1A inh inactive, ATXN2 expr inh inactive, HepG2 viability inactive, Six1-Eya2 blk inactive, TGFb inhibitor inactive and ATXN viability inactive.
NC(=S)NN=Cc1cc(-c2cccc(N)c2)ccn1 was read as CtBP-E1A inh -81, HepG2 viability inactive, Six1-Eya2 blk -88, TGFb inhibitor inactive and ATXN viability inconclusive.
For CC1(C(=O)NS(=O)(=O)C2CC2)CCN(C(=O)c2ccccc2C(F)(F)F)C1 (configuration not stated) the results were CtBP-E1A inh inactive, ATXN2 expr inh inactive, HepG2 viability inactive, Six1-Eya2 blk inactive, TGFb inhibitor inactive and ATXN viability inactive.
CN(C)c1ccc(/C=C/c2ccnc3c(Cl)ccc(Cl)c23)cc1 was read as HepG2 viability inactive and TGFb inhibitor inactive.
`CC(=O)Oc1ccc2c(=O)c(/C=N/c3cc(=O)[nH]c(=S)[nH]3)coc2c1` gave CtBP-E1A inh inactive, HepG2 viability inactive, Six1-Eya2 blk -75, TGFb inhibitor inactive and ATXN viability inactive.
Screening CC(=O)Nc1ccc(NC(=O)c2nc(S(=O)(=O)Cc3ccccc3)ncc2Cl)cc1 returned HepG2 viability inactive, Six1-Eya2 blk inactive, TGFb inhibitor inconclusive and ATXN viability inconclusive.
COc1ccccc1N1CCN(C(=O)C2CCN(S(=O)(=O)c3cccs3)CC2)CC1 was read as ATXN2 expr inh inactive, HepG2 viability inactive, TGFb inhibitor inactive and ATXN viability inactive.
`COc1cccc(/C=C/C2=CC(C)(C)NC(=S)N2)c1` gave CtBP-E1A inh inactive, ATXN2 expr inh inactive, HepG2 viability 12.6µM, Six1-Eya2 blk inactive, TGFb inhibitor inactive and ATXN viability inactive.
